Calls of active or inactive are those of the source. The call rests on the fitted dose curve.
Target: Tumor susceptibility gene 101 protein (Homo sapiens) (UniProt Q99816)
Assay: qHTS Validation Assay for Iinhibitors of HIV-1 Budding by Blocking the Interaction of PTAP/TSG101 (AID 485342)
Details: TSG101-PTAP binding, fluorescence polarization, 4-point titration; series mostly up to 115 µM
Excerpt: NIH Molecular Libraries Probe Production Network [MLPCN]
NIH Chemical Genomics Center [NCGC]
PI Name: Dr. Eric Freed, NCI
Stages of the HIV-1 replication cycle, specifically virus assembly and release, provide underexploited targets for the development of novel antiviral inhibitors. The late stages of HIV-1 replication are mediated by the Gag precursor protein, Pr55Gag. Expression of Pr55Gag is both necessary and sufficient for the production of virus-like particles from Gag-expressing cells. The Gag protein hijacks key host proteins involved in endocytic machinery of the host cell to promote endosomal processing and viral budding. The budding process requires a direct interaction between a […] (PTAP) motif in the p6 domain of Gag and the cellular endosomal sorting protein known as Tsg101. In this way, the Gag PTAP motif promotes the host cells to recruit viral particles to the plasma membrane where the new viral particles are released, effectively turning the host cells into viral factories. A fluorescence anisotropy assay has been developed to quantitatively measure the PTAP-Tsg101 interaction which can be used to screen for inhibitors of this interaction.
NCGC Assay Protocol Summary:
Two uL of the Tsg101 binding domain in buffer (10 mM HEPES pH 7.5; 0.15 M NaCl, 0.01% Tween 20; 3 mM EDTA;0.1 mM TCEP) was dispensed into Greiner black MB 1536-well plates (final concentration 10 uM). Then, 23 nL of compounds or DMSO were delivered to each well using a pin tool. Finally, 2 uL of a FITC-labeled peptide containing the PTAP motif (1) in the same buffer was dispensed (50 nM final concentration) and the binding was allowed to proceed for 20 min. at r.t. Fluorescent polarization was determined using FITC excitation and polarized emission filters on a Perkin Elmer Viewlux.
Keywords: Tsg101, PTAP, Gag, HIV, fluorescent polarization, MLSMR, MLPCN, NIH Roadmap, qHTS, NCGC

Sequence of Tumor susceptibility gene 101 protein (Homo sapiens) (Q99816 whole entry, looked up): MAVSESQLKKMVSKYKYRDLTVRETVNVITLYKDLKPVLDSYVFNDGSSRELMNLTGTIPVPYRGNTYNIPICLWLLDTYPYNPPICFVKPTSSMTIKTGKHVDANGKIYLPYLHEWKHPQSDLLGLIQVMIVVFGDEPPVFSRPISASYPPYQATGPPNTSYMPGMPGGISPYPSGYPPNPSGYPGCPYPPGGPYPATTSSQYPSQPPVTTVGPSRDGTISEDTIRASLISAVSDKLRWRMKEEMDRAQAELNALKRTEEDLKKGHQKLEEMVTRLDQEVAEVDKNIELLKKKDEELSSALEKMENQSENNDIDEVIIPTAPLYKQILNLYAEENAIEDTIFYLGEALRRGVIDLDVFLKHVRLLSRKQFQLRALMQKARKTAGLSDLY

Row | SMILES | outcome
1 | O=C(Cc1ccc(Cl)c(Cl)c1)N1CCCCC1CN1CCCC1 (stereo not given) | inactive
2 | CC(C)NC(C)Cc1ccc(I)cc1 (stereo not given) | inactive
3 | NC(CCP(=O)(O)O)C(=O)O (stereo not given) | inactive
4 | NC(=NCCC[C@H](N)C(=O)O)N[N+](=O)[O-] | inactive
5 | CCCN1CCO[C@@H]2c3cc(O)ccc3OC[C@H]21 | inactive
6 | CNCCc1c[nH]c2ccc(O)cc12 | inactive
7 | CC[C@@]1(O)C(=O)OCc2c1cc1n(c2=O)Cc2cc3ccccc3nc2-1 | inactive
8 | O=C1CCCN1CC#CCN1CCCC1 | inactive
9 | COc1ccc2c(c[n+](C)c3c4cc5c(cc4ccc23)OCO5)c1OC | inactive
10 | Cc1c(C(=O)c2cccc3ccccc23)c2cccc3c2n1[C@H](CN1CCOCC1)CO3 | inactive
11 | Cc1nccc2c1[nH]c1ccccc12 | inactive
12 | c1ccc(CCCN2CCN(CCOC(c3ccccc3)c3ccccc3)CC2)cc1 | inactive
13 | CCCN1CCC[C@H](c2cccc(O)c2)C1 | inactive
14 | NC1CC1c1ccccc1 (stereo not given) | inactive
15 | C[C@@H](N)Cc1cnc[nH]1 | inactive
16 | NC(=O)CN1CC(O)CC1=O (stereo not given) | inactive
17 | CC(=O)[C@H]1CCC2C3CC[C@H]4C[C@H](O)CC[C@]4(C)C3CC[C@@]21C (stereo not given in full) | inactive
18 | C[C@]12N[C@H](Cc3ccccc31)c1ccccc12 | inactive
19 | O=C(O)Cc1cnc[nH]1 | inactive
20 | C=CCN1CC[C@]23CCCCC2[C@H]1Cc1ccc(O)cc13 (stereo not given in full) | inactive

Row | SMILES | outcome
21 | S=C(NC1CCCCC1)N1CCC(c2cnc[nH]2)CC1 | inactive
22 | CC(=O)NCCc1c[nH]c2ccccc12 | inactive
23 | O=C(O)[C@@H]1CCN1 | inactive
24 | CNCCc1ccc(O)c(O)c1 | inactive
25 | C[C@@H]1O[C@H](C[N+](C)(C)C)C[C@H]1O | inactive
26 | NCc1cc(=O)[nH]o1 | inactive
27 | CN1C2CCC1CC(OC(=O)c1cc(Cl)cc(Cl)c1)C2 (stereo not given) | inactive
28 | NCCc1c[nH]c2ccccc12 | inactive
29 | NC1CCc2cc(O)c(O)cc2C1 (stereo not given) | inactive
30 | CC(Cc1ccc(O)cc1)NCC(O)c1cc(O)cc(O)c1 (stereo not given) | inactive
31 | CC[C@@H](C(N)=O)N1CCCC1=O | inactive
32 | CCCN(CCC)C1CCc2ccc(O)cc2C1 (stereo not given) | inactive
33 | O=C(N[C@H]1CN2CCC1CC2)c1ccc(Cl)cc1 | inactive
34 | CC(C)Oc1cccnc1N(C)C1CCN(Cc2ccccc2)CC1 | inactive
35 | CCCN(CCC)[C@@H]1CCc2ccc(O)cc2C1 | inactive
36 | CC1=NN=C(c2ccc(N)cc2)c2cc3c(cc2C1)OCO3 | inactive
37 | C[C@]12CCC3C(CC[C@H]4C[C@H](O)CC[C@]34C)C1CC[C@@H]2C(=O)CO (stereo not given in full) | inactive
38 | COC(=O)[C@@H](N)CCCN=C(N)N[N+](=O)[O-] | inactive
39 | CS(=N)(=O)CC[C@H](N)C(=O)O (stereo not given in full) | inactive
40 | NC(CP(=O)(O)O)C(=O)O (stereo not given) | inactive

Reference: PubChem BioAssay (NCATS)
